Data as given in PubChem BioAssay (NCATS).
Records with an inconclusive call do not appear. The source made the active and inactive calls. Calls follow the shape of the dose curve; as a rule, active = well fitted cell-killing curve with a large enough effect; inconclusive = small, poorly fitted or top-dose-only effect, or effect the other way; inactive = flat fitted curve, though single readings scatter.

How the values were obtained:
Assay in all cases: Primary qHTS to identify gynecologic anti-cancer compounds using libraries of approved drugs and bioactive compounds (AID 1345084); also: nearly all actives have a fitted effect of over 55% in size
Details in all cases: Gynecologic cancer cell panel viability, ATPlite luminescence, 48 h; series mostly up to 57.5 µM
OV90 = tested on: OV90
Outline: (§1)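 Cytotoxicity screen measuring ATP content by luciferase luminescence. Each compound is applied at five concentrations for 48 h at 37 C with 5% CO2.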

PA-1 = tested on: PA-1
Outline: as §1

SKOV3 = tested on: SKOV3
Outline: as §1

Tov-21-G = tested on: Tov-21-G
Outline: as §1

Tov112D = tested on: Tov112D
Outline: as §1
% is scaled to controls: 0 for no effect and ±100 for the full control effect.

O=C(NCC(=O)N1CCCC1)Nc1ccc2ccccc2c1
inactive: Potency (OV90) | Potency (PA-1) | Potency (SKOV3) | Potency (Tov-21-G) | Potency (Tov112D)

C[C@@H](c1ccccc1)N(C(N)=NC#N)c1cccc2ncccc12
inactive: Potency (OV90) | Potency (PA-1) | Potency (SKOV3) | Potency (Tov-21-G) | Potency (Tov112D)

COc1cc(O[C@@H]2O[C@H](CO[C@H]3OC[C@](O)(CO)[C@H]3O)[C@@H](O)[C@H](O)[C@H]2O)cc(OC)c1O
inactive: Potency (OV90) | Potency (PA-1) | Potency (SKOV3) | Potency (Tov-21-G) | Potency (Tov112D)

CC1=CC(=O)C(=C(C)C)CC2C(C)(O)CCC12O (stereo not given)
inactive: Potency (OV90) | Potency (PA-1) | Potency (SKOV3) | Potency (Tov-21-G) | Potency (Tov112D)

COc1c2ccoc2nc2c(OC)c(O[C@@H]3O[C@@H](C)[C@H](O)[C@@H](O[C@@H]4O[C@H](CO)[C@@H](O)[C@H](O)[C@H]4O)[C@H]3OC(C)=O)ccc12
inactive: Potency (OV90) | Potency (PA-1) | Potency (SKOV3) | Potency (Tov-21-G) | Potency (Tov112D)

CC(C)(O)/C=C/C(=O)[C@](C)(O)[C@H]1[C@H](O)C[C@@]2(C)[C@@H]3CC=C4[C@@H](C=C(O[C@@H]5O[C@H](CO)[C@@H](O)[C@H](O)[C@H]5O)C(=O)C4(C)C)[C@]3(C)C(=O)C[C@]12C
inactive: Potency (OV90) | Potency (PA-1) | Potency (SKOV3) | Potency (Tov-21-G) | Potency (Tov112D)

O=C(c1ccc(Cl)c([N+](=O)[O-])c1)N1CCN(c2ccccc2F)CC1
inactive: Potency (OV90) | Potency (PA-1) | Potency (SKOV3) | Potency (Tov-21-G) | Potency (Tov112D)

COC(=O)C1=COC(O[C@@H]2O[C@H](CO)[C@@H](O)[C@H](O)[C@H]2O)[C@@H]2[C@@](C)(O)[C@@H](OC(=O)/C=C/c3ccccc3)C[C@]12O (stereo not given in full)
inactive: Potency (OV90) | Potency (PA-1) | Potency (SKOV3) | Potency (Tov-21-G) | Potency (Tov112D)

O=C(N[C@H](Cc1ccccc1)C(=O)O)c1sc2cc(F)ccc2c1Cl
inactive: Potency (OV90) | Potency (PA-1) | Potency (SKOV3) | Potency (Tov-21-G) | Potency (Tov112D)

CC(=O)O[C@H]1C[C@@H](O)C(C)(C)C2C[C@@H](OC(C)=O)[C@]3(C)C(CC[C@@]4(C)[C@H](c5ccoc5)OC(=O)[C@H]5O[C@]543)[C@]21C (stereo not given in full)
inactive: Potency (OV90) | Potency (PA-1) | Potency (SKOV3) | Potency (Tov-21-G) | Potency (Tov112D)

OC[C@@]1(O)CO[C@H](OC[C@H]2O[C@@H](OC(CCCCc3ccc(O)cc3)CCc3ccc(O)cc3)[C@H](O[C@H]3OC[C@](O)(CO)[C@H]3O)[C@@H](O)[C@@H]2O)[C@@H]1O (stereo not given in full)
inactive: Potency (OV90) | Potency (PA-1) | Potency (SKOV3) | Potency (Tov-21-G) | Potency (Tov112D)

CC(CC(C)O[C@@H]1O[C@H](CO)[C@@H](O)[C@H](O)[C@H]1O)OC(=O)/C=C/c1ccc(O)cc1 (stereo not given in full)
inactive: Potency (OV90) | Potency (PA-1) | Potency (SKOV3) | Potency (Tov-21-G) | Potency (Tov112D)

CC(O)C(O)/C=C/C=C/C(=O)O[C@@H]1C=C(C(=O)O)[C@](O)(CO)[C@@]2(C)CCCC(C)(C)[C@H]12 (stereo not given in full)
inactive: Potency (OV90) | Potency (PA-1) | Potency (SKOV3) | Potency (Tov-21-G) | Potency (Tov112D)

CC1=C(CO)C2(C)CCCC(C)(C)C2C(O)C1O (stereo not given)
inactive: Potency (OV90) | Potency (PA-1) | Potency (SKOV3) | Potency (Tov-21-G) | Potency (Tov112D)

C=C(C)[C@@H]1CC[C@]2(C)CC[C@]3(C)C(CCC4[C@@]5(C)CC[C@H](O)C(C)(C)C5CC[C@]43C)C12 (stereo not given in full)
inactive: Potency (OV90) | Potency (PA-1) | Potency (SKOV3) | Potency (Tov-21-G) | Potency (Tov112D)

COc1ccc(-n2[nH]c3c(cnc4ccccc43)c2=O)cc1
inactive: Potency (OV90) | Potency (PA-1) | Potency (SKOV3) | Potency (Tov-21-G) | Potency (Tov112D)

C[C@H]1[C@H](C)CC[C@]2(C(=O)O)CC[C@]3(C(=O)O)C(=CCC4[C@@]5(C)CC[C@H](O[C@@H]6O[C@@H](C)[C@H](O)[C@@H](O)[C@H]6O)C(C)(C)C5CC[C@]43C)[C@H]12 (stereo not given in full)
inactive: Potency (OV90) | Potency (PA-1) | Potency (SKOV3) | Potency (Tov-21-G) | Potency (Tov112D)

CC1(C)CC[C@]2(C(=O)O[C@@H]3O[C@H](CO)[C@@H](O)[C@H](O)[C@H]3O)CC[C@]3(C)C(=CCC4[C@@]5(C)CC[C@H](O[C@@H]6O[C@H](C(=O)O)[C@@H](O[C@@H]7O[C@H](CO)[C@@H](O)[C@H](O)[C@H]7O)[C@H](O)[C@H]6O)C(C)(C)C5CC[C@]43C)C2C1 (stereo not given in full)
inactive: activity change, negative = cytotoxicity (OV90) 3.65% [at 11.6 µM] | activity change, negative = cytotoxicity (PA-1) 12% [at 11.6 µM] | activity change, negative = cytotoxicity (SKOV3) 7.57% [at 11.6 µM] | activity change, negative = cytotoxicity (Tov-21-G) 4.63% [at 11.6 µM] | activity change, negative = cytotoxicity (Tov112D) 2.05% [at 11.6 µM]

Oc1ccc(CC2NCCc3cc(O)c(O)cc32)cc1 (stereo not given)
inactive: Potency (OV90) | Potency (PA-1) | Potency (SKOV3) | Potency (Tov-21-G) | Potency (Tov112D)

CCCSc1nc(NC2CC2c2ccc(F)c(F)c2)c2nnn(C3CC(OCCO)C(O)C3O)c2n1 (stereo not given)
inactive: Potency (OV90) | Potency (PA-1) | Potency (SKOV3) | Potency (Tov-21-G) | Potency (Tov112D)
